High-throughput results (PubChem BioAssay)
ATXN viability – Viability Counterscreen for Primary qHTS for Inhibitors of ATXN expression; S2 cells (HEK-293 line with an ATXN2-luciferase reporter) viability, CellTiter-Fluor protease fluorescence, 24 h; Potency, µM (doses to about 56.7 µM), hits mostly cytotoxic; 400,000 tested, 0.49% active; AID 651635, 2014; also: nearly all actives have a fitted effect of over 40% in size
HepG2 viability – qHTS for Inhibitors of TGF-b: Cytotox Counterscreen; HepG2 CAGA-GFP viability, ATP luminescence, 18 h; Potency, µM (top dose mostly 46.1 µM), for the others: at the top dose activity change, negative = cytotoxicity, most hits filed as cytotoxic; 410,000 tested, 0.76% active
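HepG2 CAGA-GFP cells (1000/well, DMEM with 1% FBS) received compound, then TGF-beta at 500 pg/mL final, and were incubated 18 hours at 37 degrees C. Viability was read by CellTiter-Glo luminescence. Media-only wells were set as complete cell-killing and DMSO as no toxicity.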
ATXN2 expr inh – Primary qHTS for Inhibitors of ATXN expression | HEK-293 ATXN2-luciferase reporter, luminescence, 24 h | Potency, µM (highest dose often 57 µM), without a hit: at the highest dose activity change, negative = inhibition, hits mostly inhibitors | 360,000 tested, 0.72% active; also: % is scaled to controls: 0 for no effect and ±100 for the full control effect; nearly all actives have a fitted effect of over 55% in size
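qHTS (up to 57 uM final) was run with 24 h compound exposure of reporter cells at 37 °C. Each well was multiplexed: SteadyGlo luminescence measured ATXN2-luciferase expression after a fluorogenic Gly-Phe-AFC viability readout (25 uM final).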
HT1080 IDH1KD tx – qHTS for induction of synthetic lethality in tumor cells producing 2HG: qHTS for the HT-1080-IDH1KD cell line. 360,000 tested, 2% active. HT-1080 IDH1 knockdown viability, ATP luminescence, 48 h. Potency, µM (doses to about 46.1 µM), inactives show at the highest dose activity, negative = toxicity, usual class: cytotoxic;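 also: 0% = DMSO wells and -100% = cell-free medium wells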
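IDH1KD HT-1080 cells, 750/well, RPMI + 5% FBS; compound pinned after 2 h settling; 48 h, 37 °C; CellTiter-Glo luminescence; % activity normalised to DMSO and no-cell wells; curves fitted, classed by r2 and efficacy.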
HT1080NT lethal – qHTS for induction of synthetic lethality in tumor cells producing 2HG: qHTS for the HT-1080-NT fibrosarcoma cell line; HT-1080-NT fibrosarcoma viability, CellTiter-Glo ATP luminescence, 48 h; 360,000 tested, 1.6% active; Potency, µM (titrated, usually from 46.1 µM), inactives show top-dose activity, negative = less viability, most hits filed as cytotoxic;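 also: NT is the 2HG producing partner of a matched IDH1 knockdown line; 0% = DMSO-treated cells and -100% = media-only wells without cells; nearly all actives have a fitted effect of over 55% in size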
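750 cells/well, RPMI + 5% FBS; 2 h settle, compound pin-transfer, 48 h at 37 degrees C. CellTiter-Glo 10 min RT, luminescence. Normalized to DMSO and media-only wells.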
TGFb SMAD3 inh – qHTS for Inhibitors of TGF-b | HepG2 CAGA-GFP TGF-b/SMAD3 reporter, GFP fluorescence, 18 h; TGF-beta stimulated, 500 pg/mL final | Potency, µM (doses to about 46.1 µM), inactives show top-dose activity, negative = inhibition, usual class: inhibitors | 410,000 tested, 1.2% active | AID 588855, 2011; also: % is scaled to controls: 0 for no effect and ±100 for the full control effect; nearly all actives have a fitted effect of over 65% in size
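Inhibition of TGF-beta-driven CAGA-GFP reporter expression in HEPG2 cells is measured by cellular GFP fluorescence after 18 h stimulation with 500 pg/mL recombinant TGF-beta in 1% FBS medium at 37 degrees C.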
* marks the source's active call; other numbers are inactive results; i = inactive; u = inconclusive; x = no result shown; ! = repeats disagree; [ ] = remark or other dose. The list is not random: actives were taken first. Their share in the collection is about 3.8%. Calls follow the shape of the dose curve; as a rule, active = well fitted curve in the direction sought with a large enough effect; inconclusive = small, poorly fitted or top-dose-only effect, or another doubt; inactive = no such curve, though single readings can be large; an effect the other way counts as inactive or inconclusive. Potency is read from the fitted curve at half-maximal effect.

SMILES	ATXN viability	HepG2 viability	ATXN2 expr inh	HT1080 IDH1KD tx	HT1080NT lethal	TGFb SMAD3 inh
COc1c(C=O)c2c(c(OC)c1OC)-c1ccc(OC)c(=O)cc1C(NC(C)=O)CC2 (stereo unspecified)	i	-6%	-5%	u	0.0052µM*	u
COC(=O)c1ccc(S(=O)(=O)N2CCc3ccccc32)cc1	i	-2%	-4%	9.2µM*	u	-5%
COc1cc2c(cc1NC(=O)Nc1cccc(C)c1)oc1ccccc12	i	-22%	-4%	-7%	1%	0%
O=C(NCCCN1CCOCC1)c1cnn(-c2ncc3c(n2)-c2ccccc2CC3)c1C1CC1	i	x	x	x	x	x
COc1ccc(-n2c(C)cc(C(=O)CCl)c2C)cc1	27µM*	22µM*	30µM*	15µM*	u	u
O=C(NC1CCCCC1)C(c1cccnc1)N(C(=O)CCl)c1ccccc1Cl (stereo unspecified)	i	2%	-29%	16µM*	10µM*	-26%
COc1ccc(-c2ccc3[nH]c4c(c3c2)CCN2C[C@@H]([C@H](C)OC(=O)Nc3cc(Cl)cc(Cl)c3)[C@@H](N(C)C(=O)Nc3cc(Cl)cc(Cl)c3)C[C@@H]42)cc1	u	-5%	-6%	-4%	-19%	9%
CCOc1c(Br)cc(CNC2CCCCCCC2)cc1OC	u	11µM*	x	-17%	-15%	u
CCOC(=O)c1ccc(NC2=CC(c3ccc(F)cc3)N(c3ccc(C(=O)OCC)cc3)C2=O)cc1 (stereo unspecified)	i	-8%	0%	x	x	-3%
COC(=O)C1=C(C(=O)OC)[C@@H]2N(Cc3ccccc3)c3ccccc3[C@@]23C[C@@H](C(=O)OC)N(C(=O)c2ccc(Br)cc2)C3=N1	u	-10%	u	u	-18%	10µM*
COc1ccc(/C=N/NC(=O)CCn2cnc(-c3ccccc3)c2-c2ccccc2)cc1	i	-35%	-18%	3.3µM*	3.3µM*	11µM*
CCc1cccc2c(C(O)(c3c[nH]c4c(CC)cccc34)c3c[nH]c4c(CC)cccc34)c[nH]c12	x	-14%	x	x	x	u
CCCSc1cc(NCCOC(=O)CCC)c([N+](=O)[O-])c2nonc12	u	-9%	-19%	u	-2%	u
Cc1ccnc(NC(=O)CN(C)S(=O)(=O)c2cccc3nsnc23)c1	i	4%	2%	3%	6%	-11%
Cc1cc2nc(C3CCN(CC4COc5ccccc5O4)CC3)[nH]c2cc1C (stereo unspecified)	u	-52%	u	u	15µM*	u
O=C(C[n+]1ccccc1Br)c1ccc(F)cc1	x	8%	x	x	x	12%
O=C(Nc1ccccc1)N1CCc2c([nH]c3ccccc23)C1C(F)(F)F (stereo unspecified)	i	-34%	-12%	-14%	u	u
CC(=O)NCCNC(=O)c1ccc(Cn2c(=O)[nH]c3ccsc3c2=O)cc1	i	19%	4%	4%	3%	0%
O=c1[nH]nc(Sc2ncc([N+](=O)[O-])s2)n1-c1ccc2c(c1)OCCO2	x	x	12µM*	x	x	x
COc1cc(/C=C2\SC(=S)N(CCC(=O)Nc3cccc(O)c3)C2=O)cc(OC)c1OC	u	-36%	-25%	u	u	13µM*
COc1ccc2c(c1)CCc1cnc(-n3ncc(C(=O)NCc4cc(C)no4)c3C3CC3)nc1-2	i	x	x	x	x	x
COc1ccc(OC2CCN(S(=O)(=O)c3ccc(F)cc3)CC2)cc1	i	-5%	-11%	8%	-8%	-11%
Cc1cccc(C)c1OCCCn1c(CCNC(=O)C2CCCCC2)nc2ccccc21	x	-94%	x	x	x	11µM*
N#Cc1c(Nc2ccccc2C(F)(F)F)s[nH]c1=O	i	-53%	-9%	u	-25%	20µM*
COc1ccc(NC(=O)C2CCN(S(=O)(=O)c3ccc4c(c3)CCCC(=O)N4)CC2)cc1Cl	i	-6%	0%	x	x	1%
SMILES	ATXN viability	HepG2 viability	ATXN2 expr inh	HT1080 IDH1KD tx	HT1080NT lethal	TGFb SMAD3 inh
CCc1cc2cc(OC)c(OC)cc2c(Cc2ccccc2)n1	i	x	21%	x	x	x
CCC(=O)NC(c1cccs1)c1ccc2cccnc2c1O (stereo unspecified)	u	1%	x	u	u	1µM*
O=C(NCc1cccc(F)c1)c1ccccc1NC(=O)c1nsc2ccccc12	x	-38%	x	x	x	-23%
S=C1SCN(Cc2cccnc2)CN1Cc1cccnc1	x	-98%	u	6.5µM*	7.3µM*	u
CN1CCC2(CC1)N=C(c1ccc(F)cc1)C(=S)N2C(=O)c1ccc(C(C)(C)C)cc1	u	-55%	32µM*	u	u	u
CC(=O)c1cc2c(cc1NS(=O)(=O)c1ccc(C)cc1)OCCO2	i	-2%	-32%	16µM*	u	5%
C[C@@]12C(=O)Nc3ccccc3C(=O)N1[C@H]1c3cc(Cl)ccc3OC[C@@H]1[C@@H]2c1ccccc1	i	-14%	-29%	18µM*	u	-15%
CN(C)c1ccc(C(=O)n2nnc3ccccc32)cc1	u	-1%	19%	16µM*	u	2%
O=C(Nc1cccc(S(=O)(=O)NC2=NCCC2)c1)c1cc(-c2ccco2)nc2ccccc12	i	6%	0%	-16%	-1%	-29%
Cc1nn(CC(=O)N2CCC(C)CC2)c(=O)c2cc3occc3n12	i	8%	13%	x	x	-4%
CCC1C(=O)NCCN1Cc1ccc2c(c1)CN(Cc1cc(OC)ccc1OC)CCO2 (stereo unspecified)	i	x	x	x	x	x
